A selection: hits, their analogues and other compounds. The true share with any hit is near 3.7%.
BoNT A protease: blocks Botulinum neurotoxin A light chain protease | multiplex microsphere protease substrate cleavage, flow cytometry | inhibition, % at 10 µM | 360,000 compounds, 0.17% hits; also: plate controls were buffer without enzyme for full effect and enzyme alone for no effect
Autofluor counter: flagged as autofluorescent in microsphere protease counterscreen. compound autofluorescence counterscreen, microsphere flow cytometry; active compounds read high. fluorescence intensity (no concentration beside the values). 360,000 compounds, 3.1% hits. AID 624483; in the data active = fluorescence intensity above about 16000; inconclusive = no clear call, values can overlap the other calls
BoNT F protease: blocks Botulinum neurotoxin F light chain protease; Multiplex microsphere protease cleavage assay, flow cytometry; AID 588497; 360,000 compounds, 0.22% hits; inhibition, % at 10 µM; in the data active = inhibition above about 35%, passing the limit was not always enough; inconclusive = no clear call, values can overlap the other calls; also: plate controls were buffer without enzyme for full effect and enzyme alone for no effect
MazEF act: activators of E. coli MazEF toxin-antitoxin RNase | FAM/BHQ RNA-DNA oligo cleavage fluorescence, 5 h | activation, % at 20 µM | 350,000 compounds, 0.32% hits | AID 504720; in the data active = activation above about 50%
Anthrax LF inh2: anthrax lethal factor protease inhibition; P15917; 360,000 compounds, 0.12% hits; AID 588501; multiplex microsphere protease cleavage assay, LF; inhibition, % at 10 µM; also: plate controls were buffer without enzyme for full effect and enzyme alone for no effect
* = called active by the depositor; u = inconclusive; x = no result given; + = active, no number. Rule as the data show it, unless noted: active = inhibition above about 30%; inconclusive = no clear call, values can overlap the other calls; inactive = below that.

SMILES	BoNT A protease	Autofluor counter	BoNT F protease	MazEF act	Anthrax LF inh2
COc1ccc(S(=O)(=O)N(CC(=O)NCc2ccncc2)c2ccc(C)cc2)cc1Br	-1.2	3253	-24.3	-3.8	8.0
COCCCn1c(SCC(=O)NCc2ccco2)nc2sc3c(c2c1=O)CCC3	1.8	19443*	4.4	-1.2	-1.7
C/C=C(\C)CN1CCc2cc(OC)c(OC)cc2C1	-1.9	24105*	-7.0	-1.5	-4.4
Nc1c(C(=O)c2ccc(Cl)cc2)sc2nc3c(cc12)CCC3	-0.3	2521	4.7	70.4*	-0.5
Cn1c(Cn2nnc(-c3ccccc3)n2)nnc1SCc1ccccc1Cl	u	16202*	2.4	-8.8	-0.8
O=C(Nc1cccc(Cl)c1)OCc1cn(-c2ccc(Cl)cc2)nn1	-1.7	16617*	-7.1	6.1	-2.8
CCN(CC)C(=O)C1CCCN(C/C(C)=C/c2ccccc2)C1 (stereo not given)	-1.0	8692	-7.7	-5.6	-3.5
COc1ccc2c(C(=O)CN3CCN(c4ccccc4)CC3)c[nH]c2c1	u	24933*	-0.6	29.7	-1.8
O=C(Nc1ccc(F)cc1F)N1CCN(C/C=C/c2ccccc2)CC1	-0.4	6072	-3.7	3.5	0.1
CC1Oc2ccccc2N(CC(=O)N2CCc3ccccc32)C1=O (stereo not given)	0.9	23145*	0.1	-13.4	-3.9
c1ccc(C(c2ccccc2)N2CCN(Cc3nnnn3C3CCCC3)CC2)cc1	0.4	2789	-10.8	8.0	0.4
COc1ccc(NC(=O)Nc2ccc3c(c2)C(=O)N([C@H](C)CO)C[C@H](C)[C@@H](CN(C)C(=O)Nc2ccccc2)O3)cc1	-0.6	3138	-10.7	1.8	-4.4
COc1ccc(-c2ccc(/C=C3\C(=O)N(c4ccccc4)N=C3c3ccccc3)o2)c([N+](=O)[O-])c1	0.6	3606	-16.3	-3.9	-5.9
CC1(C(=O)Nc2cnc3ccccc3c2)CCN1C(=O)CC(c1ccccc1)c1ccccc1 (stereo not given)	0.4	2945	-0.5	x	-4.6
O=C(COC(=O)c1ccccc1O)Nc1cccc(S(=O)(=O)N2CCCC2)c1	-0.5	3862	-7.6	8.7	-2.6
Oc1cc(CNC2CCCCC2)c(O)cc1CNC1CCCCC1	0.5	2830	-44.4	-62.1	-17.2
Cc1cc(C)c2c(C)nn(C3CCCCC3)c2n1	u	16323*	-0.3	13.7	-3.7
Clc1ccc(Nc2ncnc3c2cnn3-c2ccccc2)cc1	-0.6	5548	-9.1	7.4	-8.1
O=S(=O)(CCSc1ccccn1)c1nc2ccccc2s1	-1.2	23137*	-2.8	-6.9	2.7
COc1ccc(Cc2c(-c3cccc(Br)c3)nc3ccc(Br)cn23)c(C)c1	8.2	4327	7.1	x	11.6
CCCCn1c(SCC(=O)OCC)nc2c1c(=O)[nH]c(=O)n2C	-0.6	5531	0.0	0.2	-8.9
COc1ccc(CCN2CC(C(=O)N(C)Cc3cccnc3)CC2=O)cc1OC (stereo not given)	-0.5	u	2.4	-1.1	-2.9
O=C(Oc1cccnc1)c1cc(S(=O)(=O)N2CCCCC2)ccc1Cl	4.7	21012*	7.0	5.7	-0.2
O=C(NC1(C(F)(F)F)NC(=O)N(Cc2cccnc2)C1=O)c1ccc(F)cc1 (stereo not given)	-1.1	23016*	-3.2	8.2	-1.8
CC(C)(C)c1nc(N2CCN(C(=O)c3ccco3)CC2)c2nnn(Cc3ccccc3)c2n1	-0.4	8630	-4.7	-2.1	-4.2
SMILES	BoNT A protease	Autofluor counter	BoNT F protease	MazEF act	Anthrax LF inh2
Cc1ccnc(NC(=O)c2cnc(Cl)c(Cl)c2)c1	0.9	3457	1.1	1.7	6.0
CN(C)CC#Cc1cccc(-c2nc(C(=O)O)cc3c2[C@@H](CCO)N(S(=O)C(C)(C)C)C3)c1 (stereo not given in full)	-0.5	5633	-3.2	x	-4.8
Cn1c(N/N=C/c2cc3ccccc3nc2Cl)nc2ccccc21	1.7	2608	-6.7	206.8*	-0.1
O=C(Cn1ccc(NC(=O)OCc2ccccc2)nc1=O)NCc1ccc2c(c1)OCO2	0.3	3953	8.8	58.2*	-5.0
O=C(Nc1ccccc1C(=O)N1CCCCC1)C1CCCCC1	-1.5	22702*	-0.9	-5.7	0.0
Cc1cc(C(=O)CN2C(=O)c3ccccc3C2=O)c(C)n1Cc1cccs1	-4.4	24091*	-3.0	68.3*	-1.1
C=CCn1c(N)c(C(=O)NCc2cccnc2)sc1=S	-0.5	9404	3.0	0.0	-5.3
CCOC(=O)c1cccnc1SCC(=O)NCc1ccccc1	0.7	19817*	0.6	4.6	-1.9
CCC(C(=O)NC1CCCC1)N(C(=O)Cn1nnc(-c2ccc(OC)c(OC)c2)n1)C1CCCCC1 (stereo not given)	0.5	16428*	0.6	9.1	1.2
CCCCC(CC)C(=O)NCCc1ccc(S(N)(=O)=O)cc1 (stereo not given)	-0.3	23826*	-1.4	-0.7	-2.1
O=C(OCc1ccccc1)N1CCC2CC1c1cc(NCCc3ccccc3)ccc12 (stereo not given)	0.0	3879	-3.4	-0.7	-2.2
COc1ccc(S(=O)(=O)Nc2ccc3c(c2)C(=O)N([C@H](C)CO)C[C@H](C)[C@@H](CN(C)S(=O)(=O)c2ccc(OC)cc2)O3)cc1	-0.8	3296	-8.7	20.1	-2.4
CCC(=NCc1cccnc1)c1c(O)n(Cc2ccccc2)c(=O)[nH]c1=O	2.7	19069*	1.8	-7.2	-0.8
Cc1ccc(S(=O)(=O)CCC(=O)N2CCN(c3ccc([N+](=O)[O-])cc3)CC2)cc1	0.2	5300	0.2	-3.8	-2.1
CCOC(=O)c1cc(-c2ccc(N)cc2)sc1N	10.2	18171*	2.0	20.2	-3.2
CCOC(=O)C1CCCN(S(=O)(=O)c2ccccc2)C1 (stereo not given)	1.6	22239*	6.5	-4.0	-0.6
Cc1c(NC(=O)COC(=O)c2cccc(F)c2)c(=O)n(-c2ccccc2)n1C	-0.1	2846	0.4	4.5	-5.7
O=C(O)c1ccccc1NCN1C(=O)C2CC=C(Cl)CC2C1=O (stereo not given)	-3.5	24033*	-4.4	-6.9	-3.6
Cc1ccc(F)c(S(=O)(=O)NC(=O)C2(C)CCN2C(=O)Cc2cc(F)ccc2F)c1 (stereo not given)	0.2	3710	-0.7	x	6.7
O=C(Cc1cccs1)N1CCN(C(=O)C2CCCO2)CC1 (stereo not given)	-0.5	11286	-16.0	8.4	0.4
COc1cc(NC(=O)c2cnc(NCc3ccccc3)nc2C)cc(OC)c1OC	0.2	3393	11.9	7.3	0.1
c1ccc2[nH]c(CN3CCCCCC3)nc2c1	1.3	20479*	-1.7	3.4	0.2
Cc1ccc(C)c(C(=O)Cn2ncc(Cl)c(Cl)c2=O)c1	-0.1	2769	-1.1	0.7	0.0
Cc1oc(-c2ccccc2Cl)nc1CSCC(=O)N1CCCC1	0.9	22629*	3.7	12.3	1.3
O=[N+]([O-])c1ccc(COc2cccc(CNc3ccc(Br)cc3)c2)cc1	-1.4	2566	-14.0	-1.7	-3.4
COC(=O)[C@H](Cc1ccccc1)NC(=O)N1CCN(Cc2ccccc2)CC1	0.5	23718*	-1.9	1.2	0.9
O=C(Nc1ccccc1N1CCCCC1)c1ccc(N2C(=O)c3ccccc3C2=O)cc1	0.4	16910*	-1.3	-3.6	-1.6

Compound activity as filed in PubChem BioAssay.
